Screening results (PubChem)
This is a sample that favours compounds with a hit; in the whole collection about 1.8% have one here.
HEK293 tox = cytotoxicity in counter-screen for GLP-1R inverse agonists | HEK293 cAMP-luciferase reporter cells, luminescence, 24 h | Potency, µM (doses to about 38.3 µM), inactives show at the top dose activity change, negative = inhibition, hits mostly inhibitors | hit rate 0.13% among 410,000;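 also: loss of luciferase light is scored as toxicity; potency is read from the fitted curve at half-maximal effect; % is scaled to controls: 0 for no effect and ±100 for the full control effect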
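Compound-treated cells are incubated 24 hr at 37 deg C under 5% CO2 after a 12 hour attachment period, then luciferase detection reagent is added and luminescence is measured following 12 min at room temperature; lowered signal indicates toxicity.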
GLP-1R agonist = GLP-1 receptor (human) agonism | AID 624172 | P43220 | HEK293 GLP-1R CRE-luciferase, luminescence, 4-6 h; cells express a hypersensitive GLP-1R form | Potency, µM (titrated, usually from 45.6 µM), inactives show at the top dose activation, hits mostly activators | hit rate 0.007% among 380,000; also: potency is read from the fitted curve at half-maximal effect; % of control where 0% means no effect
Target sequence (P43220 whole entry, looked up): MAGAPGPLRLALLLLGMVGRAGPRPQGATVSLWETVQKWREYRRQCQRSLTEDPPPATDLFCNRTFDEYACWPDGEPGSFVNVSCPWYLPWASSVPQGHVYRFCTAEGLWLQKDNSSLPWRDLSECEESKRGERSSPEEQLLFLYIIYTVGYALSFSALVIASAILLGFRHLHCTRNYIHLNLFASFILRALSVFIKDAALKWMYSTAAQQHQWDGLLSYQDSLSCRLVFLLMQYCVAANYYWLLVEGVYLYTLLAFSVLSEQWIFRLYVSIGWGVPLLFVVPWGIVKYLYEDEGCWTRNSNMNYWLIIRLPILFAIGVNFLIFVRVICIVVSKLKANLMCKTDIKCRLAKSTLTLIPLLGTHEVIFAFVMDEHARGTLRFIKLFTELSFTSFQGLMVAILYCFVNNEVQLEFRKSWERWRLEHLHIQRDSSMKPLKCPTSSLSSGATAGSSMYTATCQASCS
TRPML1 agonist = agonists of human TRPML1 channel | Q9GZU1 | TRPML1-expressing cells, Ca2+ dye fluorescence, FDSS | activation, % (test concentration not listed) | hit rate 0.12% among 410,000 | AID 624414; in the data active = activation above about 50%; inconclusive = mostly about 30% to 49%; also: 0% is about no effect
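Agonist activity was taken from a 110 s kinetic Ca2+ dye read on the FDSS after pinning compounds onto TRPML1-DL cells. The cells were seeded at 1,500/well with Tet inducer, incubated about 16 h, then dye-loaded at room temperature.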
TRPML1 inh = inhibitors of human TRPML1 channel | Q9GZU1 | TRPML1-inducible cells, Ca2+ dye fluorescence, FDSS; active compounds read low; inhibition of EC80 agonist-evoked calcium signal | activity change, negative = inhibition, % (concentration not given with the values) | hit rate 0.02% among 390,000 | AID 624415; in the data active = activity change below about -50%; inconclusive = between about -30% and that limit;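 also: stimulus is agonist 54-4 at its EC80 concentration; % is scaled to controls: 0 for no effect and ±100 for the full control effect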
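TRPML1-DL cells, Tet-induced overnight (~16 h, 37 °C) at 1,500 cells/well, were loaded with Ca8 no-wash dye plus quencher for 45-90 min at room temperature. Compounds were pinned during FDSS kinetic reading; agonist 54-4 at EC80 (4 uM final) then added.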
GLP1R inv ag = acts as inverse agonist at human GLP-1 receptor; HEK293 GLP-1R CRE-luciferase, luminescence, 24 h; GLP-1R form is constitutively active; Potency, µM (top dose mostly 38.3 µM), without a hit: top-dose activity change, negative = inhibition, actives largely listed as inhibitors; AID 624417; hit rate 1.6% among 410,000; P43220; also: potency is read from the fitted curve at half-maximal effect; % is scaled to controls: 0 for no effect and ±100 for the full control effect; nearly all actives have a fitted effect of over 55% in size
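Cells are plated, allowed 12 hours at 37 deg C, then treated with compounds for 24 hr before luciferase detection reagent is added and luminescence is read after 12 min at room temperature. The HEK293 line carries constitutively active GLP-1R with a cAMP-responsive reporter.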
Active calls of the source: *; ? = inconclusive; / = no result shown. Unless noted, calls follow the shape of the dose curve; as a rule, active = well fitted curve in the direction sought with a large enough effect; inconclusive = small, poorly fitted or top-dose-only effect, or another doubt; inactive = no such curve, though single readings can be large; an effect the other way counts as inactive or inconclusive.

SMILES	HEK293 tox	GLP-1R agonist	TRPML1 agonist	TRPML1 inh	GLP1R inv ag
CNCCCC1Sc2ccccc2Oc2ccccc21 (configuration not stated)	?	0.1%	-0.6	22.1	5.01µM*
COC(=O)c1sc2cccc(F)c2c1S(=O)(=O)N1CCN(c2ccc(F)cc2)CC1	2.2%	/	1.5	60.5	-23.0%
O=C1c2ccccc2-c2onc3ccc(NCCCn4ccnc4)c1c23	12.6µM*	18.9%	74.5*	5.7	-13.5%
Cc1ccc(Nc2nc(N)c3ccccc3n2)cc1C	2.6%	-1.0%	0.0	58.9	7.08µM*
OC(COc1c(F)cc(Br)cc1F)CN1CCc2ccccc2C1 (configuration not stated)	2.2%	-4.0%	/	/	?
Cc1ccc(NS(=O)(=O)c2ccc3c(c2)NC(=O)CO3)cc1Cl	-9.8%	-1.1%	0.3	0.3	10µM*
CCOC(=O)C1=C(NC(=S)NC(=O)c2ccccc2)c2ccccc2CC1C(C)C (configuration not stated)	?	4.8%	-0.7	12.3	3.16µM*
COc1ccc(-c2cc(-c3ccc(C)cc3)n[nH]2)c(O)c1	-18.9%	11.2%	0.8	0.5	?
COc1ccc(N2CC(NC(=O)c3ccc(S(=O)(=O)N4CCCCC4)cc3)CC2=O)cc1 (configuration not stated)	9.5%	/	1.4	3.4	11.1%
C=C[C@@]1(C)CC(=O)[C@]2(O)[C@@]3(C)[C@@H](O)CCC(C)(C)[C@@H]3[C@H](O)[C@H](OC(C)=O)[C@@]2(C)O1	3.2%	1.26µM*	-0.6	-2.8	37.3%
COC(=O)c1ccc(NC(=O)CC2C(=O)N(c3cccc(OC)c3)C(=O)N2Cc2cccc(OC)c2)cc1 (configuration not stated)	0.8%	/	0.1	9.8	3.1%
CCOc1ccc(S(=O)(=O)NC2CCCCC2C)cc1 (configuration not stated)	4.2%	-2.8%	0.8	8.2	10µM*
CCCCCCN(C(=O)CCCN1C(=O)NC(c2ccc(-c3ccccc3)cc2)C(C(=O)OCc2ccccc2)=C1C)C(C)C(=O)NCCCC (configuration not stated)	-10.0%	8.5%	2.8	40.4	11.2µM*
CCN(c1ccccc1)S(=O)(=O)c1ccc(OC)c(NC(=O)Cc2ccc(OC)c(OC)c2)c1	2.0%	-1.9%	2.9	-0.9	-23.2%
COc1ccccc1CN1C2CCCC1CC(NC(=O)/C=C/c1ccccc1)C2 (configuration not stated)	?	-0.8%	-0.7	14.7	10µM*
O=C(NCC(c1ccco1)N1CCCCC1)c1ccc(S(=O)(=O)Nc2ccccc2)cc1 (configuration not stated)	-7.8%	17.1%	0.6	-9.0	?
CCc1ccccc1OCCSc1nnc(-c2cc(OC)c(OC)c(OC)c2)o1	-7.9%	/	2.5	9.6	?
CC1(C)S[C@@H]2[C@H](NC(=O)[C@H](N)c3ccccc3)C(=O)N2[C@@H]1C(=O)OCOC(=O)[C@@H]1N2C(=O)C[C@@H]2S(O)(O)C1(C)C	/	0.4%	/	/	/
c1ccc2c(c1)sc[n+]2CCC1CCCCC1	/	/	0.3	/	/
N#CC(C#N)=C1C=C2C=C(N3CCCCCC3)CCC2CC1 (configuration not stated)	38.7%	12.1%	100.0*	-16.1	?
CCOC(=O)c1ccc(N=c2sc(C(=O)OC)cc(=O)n2CCCN2CCOCC2)cc1	0.4%	-6.2%	0.3	-6.8	?
O=C(c1cc2cc(Cl)ccc2[nH]1)N1CCN(Cc2ccc3c(c2)OCO3)CC1	-17.5%	-2.7%	0.7	1.3	11.2µM*
Cc1ccc(C(=O)C(C(=O)/C=C/c2ccccc2)=C2SCCCS2)cc1	?	-4.9%	-1.0	4.1	2µM*
COc1ccc(C2Nc3ccccc3C(=O)N2Cc2ccco2)cc1COc1ccc(F)cc1 (configuration not stated)	-8.4%	-13.9%	2.2	-18.3	10µM*
O=C(CN1CCCC1)Nc1ccc(Oc2ccc(NC(=O)CN3CCCC3)cc2)cc1	?	6.4%	-0.6	-17.0	1.78µM*
SMILES	HEK293 tox	GLP-1R agonist	TRPML1 agonist	TRPML1 inh	GLP1R inv ag
C=C(CCO)C1=CCN(S(=O)(=O)C(C)(C)C)[C@H]1CCO	-9.2%	-4.5%	-0.2	-1.6	9.1%
Cc1ccc(C(c2cccc(Br)c2)c2c(C)[nH]c3ccccc23)s1 (configuration not stated)	0.4%	/	2.2	-3.6	10µM*
CCOc1cc(-c2ccc3c(c2)OCO3)cc(=[O+]CC)c2c(C)oc(C)c12	/	/	0.6	/	/
O=C1c2ccccc2C(=O)N1Cc1ccco1	-7.2%	-6.2%	0.4	11.2	6.1%
Cc1ccc2c(c1)c1c(n2CC(O)CN2CCC(C)CC2)CCCC1 (configuration not stated)	?	-2.5%	0.2	-0.1	5.62µM*
CN1CCC(C(=O)N2CCCC(C(=O)c3ccc4c5c(cccc35)CC4)C2)CC1 (configuration not stated)	-8.1%	-0.8%	0.5	31.5	8.91µM*
COc1ccccc1CNC(=O)CCCn1c(=O)c2ccccc2n(Cc2ccc(C)cc2)c1=O	-4.4%	-4.1%	0.0	-10.7	-3.5%
COc1ccc(OC)c(NC(=O)c2ccc(CN3CCc4ccccc4C3)cc2)c1	2.3%	1.8%	/	/	11.2µM*
CC(C)c1ccc(Nc2c(-c3ccccc3O)nc3cnccn23)cc1	0.6%	-7.1%	1.2	59.1	10µM*
O=C(Cc1ccc(NC(=O)N2CCCCc3ccccc32)cc1)Nc1ccccc1Br	-16.1%	/	2.5	2.4	3.16µM*
c1ccc(-c2ccc(-c3cnc4n3CCCCC4)cc2)cc1	?	-0.9%	0.5	-6.0	5.01µM*
C=C(CC1([C@@H](NP(=O)(c2ccccc2)c2ccccc2)[C@H]2C[C@@H]2CCCC)CC1)c1ccccc1	8.9%	1.5%	1.0	-7.2	2.51µM*
Cc1ccc(CN2CCCn3nc(C(=O)NCc4ccc(OC(C)C)cc4)cc3C2=O)cc1	-8.9%	/	1.9	39.8	?
CN(CC(=O)Nc1ccccc1Cl)C(=O)c1ccc(N2CCCCCC2)c([N+](=O)[O-])c1	-7.6%	-6.1%	2.7	14.0	?
COc1cccc(C(=O)Oc2c(Br)cc(Br)cc2/C=N/NC(=O)c2cc(C)[nH]n2)c1	-1.1%	-0.4%	3.2	2.3	6.31µM*
C=CCNC(=S)N/N=C/c1ccc(C(C)(C)C)cc1	?	11.7%	2.0	4.7	3.55µM*
